Screening data: PubChem BioAssay, National Center for Advancing Translational Sciences (NCATS)
D2 PAM-1: human D2 receptor positive allosteric modulation. 0.23% of 360,000 active. potentiation, % (no concentration beside the values). DiscoveRx D2 beta-arrestin cells, luminescence, 90 min; 100% = 57 uM dopamine signal. AID 624464; in the data active means potentiation above about 50%; inconclusive means mostly about 30% to 49%
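PathHunter beta-arrestin assay in DiscoveRx D2 cells. Compounds were added with an EC20 of dopamine (50 nM final) for 90 min at 37 deg C. Luminescence was read 1 h after detection reagent, with 57 uM dopamine as the EC100 control.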
D2 ag-1: activates the human D2 dopamine receptor. DiscoveRx PathHunter D2 beta-arrestin, luminescence, 90 min; 100% = 57 uM dopamine signal. activation, % (test concentration not listed). 0.084% of 360,000 active. AID 624465; in the data active means activation above about 40%; inconclusive means between about 15% and that limit
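DiscoveRx PathHunter D2 beta-arrestin cells (2,100/well) attached overnight, then compound-stimulated 90 min at 37 C in HBSS/10 mM HEPES/0.1% Tween-20 buffer; beta-galactosidase complementation read by luminescence after 1 h at ambient temperature. Dopamine 57 uM final (EC100) as control.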
D2 ag-2: activates the human D2 dopamine receptor | P14416 | HEK293 T-REx D2 cells, calcium flux agonist mode | activation, % at 2 µM | 0.53% of 340,000 active | AID 485358;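 active means activation over 3 SD above normal in the single-dose calcium agonist read, cut at about 30% in these data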; further: 0% is about no effect
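HEK293 Trex D2 cells, tetracycline-induced, o/n 30 C 5% CO2; no-wash Ca dye, RT 30–90 min; 10-cycle baseline, 23 nl cpd added, kinetic Ca read 180 s; agonist hits = positive Ca response.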
D2 antagonist: antagonists of human D2 dopamine receptor. P14416. AID 485344. HEK293 TREx D2 cells, calcium flux, dopamine EC80. inhibition, % at 10 µM. 2% of 340,000 active; in the data active means inhibition above about 30%; inactive means below that, where a call was filed; further: 0% is about no effect
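HEK293 T-REx D2 cells, tet-induced, calcium dye no-wash. Cpd pintool add, 180 s kinetic, then EC80 DA, 180 s kinetic. Ca flux read.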
D2 PAM-2: positively modulates the human D2 dopamine receptor allosterically; HEK293 T-REx D2, calcium flux, EC20 dopamine potentiation; 0.34% of 340,000 active; AID 485347; potentiation, % at 10 µM; P14416;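 active means potentiation over 3 SD above the plate norm, cut at about 30% in these data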; further: 0% is about no effect
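Potentiation of an EC20 dopamine calcium response is measured in a force-coupled, tetracycline-inducible Hek293 Trex D2 line. Compound-only kinetic reads over 180 s flag agonists before dopamine addition.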
D3 arrestin ag: activates human D3 dopamine receptor beta-arrestin recruitment. 4% of 2,300 active. shares compounds with D2 ag-2. DiscoveRx D3 beta-arrestin cells, luminescence, 90 min. Potency, µM (doses to about 76.9 µM), for the others: top-dose activation, most hits filed as activators;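 further: potency means the concentration at half of the fitted maximal effect; 100% = dopamine control response; nearly all actives have a fitted effect of over 70% in size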
Target sequence (P35462 whole entry, looked up): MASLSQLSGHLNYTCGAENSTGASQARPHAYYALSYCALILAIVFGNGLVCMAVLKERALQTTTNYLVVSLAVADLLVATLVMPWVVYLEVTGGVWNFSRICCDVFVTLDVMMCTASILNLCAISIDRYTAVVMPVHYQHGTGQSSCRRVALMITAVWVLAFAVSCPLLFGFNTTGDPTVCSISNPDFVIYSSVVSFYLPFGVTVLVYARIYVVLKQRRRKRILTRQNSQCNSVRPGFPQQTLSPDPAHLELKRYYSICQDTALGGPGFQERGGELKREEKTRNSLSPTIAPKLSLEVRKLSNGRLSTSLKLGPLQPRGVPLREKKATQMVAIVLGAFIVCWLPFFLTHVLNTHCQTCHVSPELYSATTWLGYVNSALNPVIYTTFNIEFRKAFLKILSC
D2 ag-3: activates human D2 dopamine receptor in D3 counterscreen | 5.9% of 2,300 active | shares compounds with D2 ag-2 | Potency, µM (series often up to 76.9 µM), for inactives: at the top dose activation, most hits filed as activators | DiscoveRx PathHunter D2 beta-arrestin, luminescence, 90 min; response scale: percent relative to full dopamine signal; further: potency means the concentration at half of the fitted maximal effect; % of control where 0% means no effect; nearly all actives have a fitted effect of over 70% in size
* = called active by the depositor; ? = inconclusive; · = not tested or not shown. Most compounds without a hit are left out; they make up all but 2.4% or so of the library. Unless noted, the call rests on the fitted dose curve; in most records, active means well fitted activation curve with a large enough effect; inconclusive means small, poorly fitted or top-dose-only effect; inactive means flat fitted curve, though single readings scatter.

SMILES	D2 PAM-1	D2 ag-1	D2 ag-2	D2 antagonist	D2 PAM-2	D3 arrestin ag	D2 ag-3
CCN1CCc2c(sc(NC(=S)NC(=O)c3ccco3)c2C(N)=O)C1	-19	-10	30*	-21	-5	8%	-5%
CCN1CCc2c(sc(NC(=O)c3ccc(C(=O)c4ccccc4)cc3)c2C(N)=O)C1	-9	-3	74*	5	-19	-8%	2%
Cc1cccc(C(=O)NNC(=S)NC(=O)c2cccs2)c1	-18	-7	26	16	4	-10%	-10%
CSc1ccc(CNC(=O)c2ccccc2NC(=O)c2nsc3ccccc23)cc1	·	·	1	·	-7	·	·
O=C(NCC(c1ccco1)N1CCCC1)c1cn(Cc2ccccc2)nc1-c1ccccc1 (stereo not given)	-23	0	0	-6	-5	·	·
CCOC(=O)C1CCN(CC(=O)Nc2c(C(=O)OC)[nH]c3cccc(Cl)c23)CC1	-15	1	26	14	-9	9%	5%
O=C(Nc1nnc(SCc2ccc(F)cc2)s1)C1CC(=O)N(c2ccc3c(c2)OCCO3)C1 (stereo not given)	-2	-2	43*	-8	-27	8%	-4%
O=S(=O)(NC1=NCCCCC1)c1ccc(Cl)cc1	-4	-2	3	-5	2	·	·
C=CCc1cccc(/C=N/NC(=O)CCCNc2ccc(C)cc2)c1O	-27	-4	-1	-18	-15	·	·
CCN(CC)C(=O)c1cccc(NC(=O)CCc2nc3sc4c(c3c(=O)[nH]2)CCCC4)c1	-19	1	-1	-12	-1	-5%	7%
COC(=O)c1cc(S(=O)(=O)NCCN2CCN(c3ccccc3F)CC2)c[nH]1	-36	-5	1	73*	0	17%	7%
COc1cc(C2N(Cc3ccccc3)CCN2Cc2ccccc2)ccc1OC(C)=O	-2	-4	9	27	-14	-5%	-5%
COc1ccc(C)cc1NC(=O)C(Sc1nnc(-c2cccs2)o1)c1ccccc1 (stereo not given)	-7	-2	-1	13	8	-15%	-3%
Cc1ccc(-c2noc(-c3ccc(NC4CCCC4)c([N+](=O)[O-])c3)n2)cc1	·	·	·	·	7	·	·
O=C(CN1CCN(S(=O)(=O)c2ccc(Br)cc2)CC1)Nc1ccc(F)cc1F	-8	5	-1	6	0	·	·
O=C(Cc1cc(=O)[nH][nH]1)N/N=C/c1ccccc1Cl	2	-1	0	-13	9	·	·
CCOC(=O)C1CCN(C(=O)Nc2ccc3oc(C)nc3c2)CC1	-3	-2	·	·	·	·	·
Cc1ccc(Cn2ncc3c(N4CCN(c5ccc(C)cc5)CC4)ncnc32)cc1	13	-1	-1	0	10	·	·
O=C(CSc1n[nH]c(-c2ccccc2Cl)n1)N1CCN(c2ccc(F)cc2)CC1	·	·	0	·	-2	·	·
CN(C)c1ccc(C(CNC(=O)Cc2ccc(Cl)cc2)N2CCOCC2)cc1 (stereo not given)	·	·	1	·	0	·	·
CCc1ccc(-n2c(=O)c3ccc(C(=O)NCCc4ccccc4)cc3n(Cc3ccccc3C#N)c2=O)cc1	·	·	-1	·	5	·	·
Cc1ccc2[nH]c(=O)c(CN(Cc3ccco3)C(=O)c3ccncc3)cc2c1	-2	0	0	-2	0	·	·
Cc1cc(Nc2cccc(C(F)(F)F)c2)nc2ccc(NC(=O)c3cccnc3)cc12	·	·	0	·	6	·	·
COc1ccccc1N(C)S(=O)(=O)c1ccc(Cl)c(C(=O)NC2=NCCS2)c1	-4	1	-8	-2	-7	·	·
O=C(c1ccc([N+](=O)[O-])cc1)N1CCN(C(=O)c2cccs2)CC1	-8	0	·	·	-5	·	·
SMILES	D2 PAM-1	D2 ag-1	D2 ag-2	D2 antagonist	D2 PAM-2	D3 arrestin ag	D2 ag-3
COc1cccc(OC)c1OCC(O)CN1CCN(c2ccccc2)CC1 (stereo not given)	-31	?	78*	115*	-24	?	?
COc1cccc(C(=O)NC2CC3CCCC(C2)N3Cc2ccc(F)cc2)c1 (stereo not given)	-22	-1	·	·	·	·	·
O=C(CN1CCN(c2ccccn2)CC1)Nc1cc(F)ccc1F	2	11	50*	22	-18	15%	15%
CCC(C)n1c(=O)c2sccc2n2c(CCCC(=O)Nc3ccc(F)cc3)nnc12 (stereo not given)	·	·	-1	·	-13	·	·
CCOC(=O)Cc1csc(NC(=O)c2csc(C)c2)n1	-8	-2	61*	-16	-18	2%	5%
COc1ccc2nc(/N=C(\N)NC(=O)C(C)(C)C)nc(C)c2c1	-34	-1	1	35*	-9	-7%	1%
COC(=O)CCC(=O)N1CCCC(C(=O)c2cc(F)ccc2F)C1 (stereo not given)	2	5	0	14	-2	·	·
CCOC(=O)c1[nH]c(C)c(CCC(=O)Nc2ccc(C(C)=O)cc2)c1C	·	·	0	·	-3	·	·
CCCN1CCC(NC(=O)Cc2ccccc2C)CC1	-5	-4	1	1	-13	·	·
COc1ccc(/C=N/NC(=O)c2nnn(-c3nonc3N)c2-c2cccs2)cc1OC	5	5	0	2	4	·	·
COc1cc(/C=N/NC(=O)CCN2CCCCC2)ccc1O	-10	3	1	-4	-5	·	·
CN=c1scc(-c2ccco2)n1/N=C/c1ccc(O)c(O)c1	27	49*	36*	28	-9	?	35µM*
COc1ccc(NC(=O)CSc2nc(-c3cc(OC)c(OC)c(OC)c3)[nH]c2-c2ccc(F)cc2)cc1	·	·	1	·	-24	·	·
COc1ccc(C2=CC(=O)C[C@H](c3ccc(OC)c(OC)c3)C2)cc1	-5	-4	0	2	14	9%	17%
CC(C)c1ccc(NC(=S)N(C)CCc2ccccn2)cc1	-8	-2	21	36*	-11	-4%	-1%
CCc1ccc2occ(CC(=O)Nc3ccc(OC)c(Cl)c3)c2c1	·	·	-1	·	14	·	·
O=[N+]([O-])c1c(NCCO)cc(N2CCN(Cc3ccc4c(c3)OCO4)CC2)c2nonc12	-25	-3	40*	-12	-19	-1%	13%
COc1ccc(NS(=O)(=O)c2ccc(C)c(C(=O)N3CCC3)c2)cc1	-1	1	73*	49*	-29	0%	26%
